MEKK2mut PB1 HTS = signal of MEK5 binding to mutant human MEKK2 PB1 domain. bead flow cytometry, Alexa488-MEK5 binding to MEKK2 mutant. percent response, % at 10 µM. hit rate 0.35% among 290,000. AID 1530; in the data active = percent response above about 24%, passing the limit was not always enough
CHT block = inhibits the human high affinity choline transporter; Q9GZV3; CHT-expressing cells, membrane potential dye, choline response; hits give low values; B-score at 10 µM; hit rate 0.86% among 310,000; AID 488975;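 active = B-score over 3 SD under the library average, and starting fluorescence ratio not unusually high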;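 also: choline stimulus applied at its EC90 after an EC20 pre-addition; B-score computed on integrated fluorescence ratio after choline addition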
Target sequence (Q9GZV3 whole entry, looked up): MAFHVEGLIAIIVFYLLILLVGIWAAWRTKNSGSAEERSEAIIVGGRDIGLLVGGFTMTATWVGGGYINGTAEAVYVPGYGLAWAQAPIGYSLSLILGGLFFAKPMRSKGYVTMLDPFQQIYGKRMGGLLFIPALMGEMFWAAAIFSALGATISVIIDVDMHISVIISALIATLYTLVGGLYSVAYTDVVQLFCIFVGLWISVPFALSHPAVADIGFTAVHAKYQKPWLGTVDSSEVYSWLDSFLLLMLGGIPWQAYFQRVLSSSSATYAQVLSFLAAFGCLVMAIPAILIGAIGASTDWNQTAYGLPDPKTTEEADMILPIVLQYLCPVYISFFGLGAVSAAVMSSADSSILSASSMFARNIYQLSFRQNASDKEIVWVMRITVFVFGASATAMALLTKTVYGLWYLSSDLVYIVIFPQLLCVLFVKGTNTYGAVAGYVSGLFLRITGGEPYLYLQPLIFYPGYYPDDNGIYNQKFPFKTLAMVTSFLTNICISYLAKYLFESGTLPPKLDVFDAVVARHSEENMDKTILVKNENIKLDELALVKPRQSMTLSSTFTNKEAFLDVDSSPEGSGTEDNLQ
CHT PAM = allosterically activates the human high affinity choline transporter; CHT-expressing cells, membrane potential dye, choline EC20; hits give high values; LV-AA mutant CHT in HEK293 cells; Q9GZV3; hit rate 0.49% among 310,000; B-score at 10 µM; AID 488977;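 active = initial fluorescence not abnormally high and integrated response B-score, plate-corrected, over 3 SD above library mean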
MEKK3 PB1 HTS = MEKK3-MEK5 PB1 interaction, increase or decrease; Q99759; bead-based flow cytometry, Alexa488-MEK5 binding to MEKK3; actives lie on both sides; 0 = blocked by unlabeled MEK5, 100 = vehicle; binding response (% of control), % at 10 µM; hit rate 1.4% among 290,000; AID 1529;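 active = binding response more than 3 SD above or below the average of its plate-row segment, actives on both sides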;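 also: Alexa488 bead fluorescence after subtracting the streptavidin-only scavenger bead signal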
Mot1-301 SUMO = blocks SUMOylation pathway, rescuing yeast Mot1-301 growth. growth rescue, % at 18.8 µM. hit rate 1% among 320,000. S. cerevisiae Mot1-301 growth rescue, ATP luminescence, 38.5C; percent above DMSO median, 100 means doubled;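 active = every valid replicate shows activation above 250% relative to neutral control wells; inactive = the rest, any valid replicate at or below 250%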;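 also: OY570 slx delta 5 strain wells were the positive control but not used for scaling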
MEKK2 WT-MEK5 = raises or lowers MEK5 binding to wildtype human MEKK2 PB1 domain; Q9Y2U5; bead flow cytometry, Alexa488-MEK5 binding to MEKK2 WT; actives lie on both sides; binding response (% of control), % at 10 µM; hit rate 1.1% among 290,000; in the data active = binding response below about 67% or above about 130%
* marks the source's active call; other numbers are inactive results; i = inactive; x = not tested or not shown; [ ] = another dose, or the depositor's remark. An excerpt weighted towards active compounds, which were near 4.1% of everything screened.

SMILES	MEKK2mut PB1 HTS	CHT block	CHT PAM	MEKK3 PB1 HTS	Mot1-301 SUMO	MEKK2 WT-MEK5
Cn1cc(S(=O)(=O)N2CCCC2)cc1C(=O)Nc1cccc(C(F)(F)F)c1	-4.0	i	i	101.0	332.8*	95.0
Cc1cc(C)c(O)c(N)c1	-7.0	x	x	103.0	x	99.0
Nc1ccccc1Oc1ncc(C(F)(F)F)cc1Cl	-2.0	i	i	89.0	274.8*	95.0
COc1ccc(C#Cc2ccc3c(=O)c4ccccc4n(C)c3c2)cc1	-5.0	i	i	97.0	13.1	79.0
COc1ccc(-n2cnc3cc(C(=O)NCCN4CCOCC4)ccc32)cc1	-2.0	i	i	100.0	-3.7	96.0
Cc1ccccc1NC(=O)Cc1nnc(SCC(=O)NC2=NCCS2)n1C	4.0	i	i	99.0	24.3	99.0
Cc1ccc(NC(=O)c2ccc(Cl)c(S(=O)(=O)N3CCCCCC3)c2)nc1	x	i	i	x	9.3	x
Cc1cc(C(=O)O)cc(Br)c1N	-3.0	i	i	89.0	326.4*	98.0
CCOC(=O)c1cc2c(=O)n3ccccc3nc2n(CCCOC)c1=NC(C)=O	x	i	12.9*	x	-8.0	x
Cc1ccc(S(=O)(=O)CCC(=O)NC2CCCC2)cc1	-2.0	i	i	95.0	-7.9	96.0
Cc1cc(C)c(OCC(O)CN2CCN(c3ccccn3)CC2)c(C)c1 (centres undefined)	3.0	i	i	106.0	16.4	-8.0*
Cc1ccc2ncnc(Nc3ccccc3)c2c1	-2.0	i	i	111.0	1.8	99.0
Cc1cc(C)cc(NC(=S)NCCN(C2CCCCC2)C2CCCC2)c1	19.0	i	i	101.0	430.2*	136.0
COc1ccc(N(CC(=O)NCc2ccc(C)cc2)S(=O)(=O)c2c(C)[nH]c(=O)[nH]c2=O)cc1	3.0	i	i	100.0	x	104.0
CC[n+]1c(C)sc2sc3ccccc3c21	3.0	i	12.9*	113.0	39.7	105.0
O=C(CNC(=O)C12CC3CC(CC(C3)C1)C2)N/N=C\c1ccccn1	-3.0	i	i	92.0	-8.5	93.0
NC(=O)C1(N2CCCCC2)CCN(C(=S)Nc2ccc(F)c(Cl)c2)CC1	1.0	i	i	102.0	5.1	99.0
CCOc1ccc(NC(=O)COC(=O)Cc2ccsc2)cc1	x	x	x	x	0.9	x
Cc1c(C)n(C)c2ccc(C(=O)NCCCN3CCCCC3C)cc12 (centres undefined)	35.0*	i	i	108.0	6.6	178.0*
Cc1ccc(C(C[N+](=O)[O-])n2nc(C)cc2C)cc1 (centres undefined)	4.0	i	i	101.0	623.9*	104.0
CCN(CC)CCN(C(=O)c1cc2ccccc2cc1OC)c1nc2ccc(F)cc2s1	20.0	i	i	104.0	-10.2	140.0*
O=C(CN1CCC(NC(=O)c2ccccc2F)CC1)Nc1ccc2c(c1)OCO2	-4.0	i	i	95.0	667.1*	108.0
Cc1cc(Cl)ccc1OCCCC(=O)NNC(=O)c1ccncc1	x	x	x	x	-17.5	x
Cc1sc2nc(CN3CCCC3)nc(N3CCN(S(=O)(=O)c4ccccc4)CC3)c2c1C	x	x	x	x	-9.9	x
COc1cc(NC(=O)COC(=O)CCCC2=NS(=O)(=O)c3ccccc3N2)cc(OC)c1	0.0	i	i	104.0	332.7*	99.0
SMILES	MEKK2mut PB1 HTS	CHT block	CHT PAM	MEKK3 PB1 HTS	Mot1-301 SUMO	MEKK2 WT-MEK5
CCc1ccc(S(=O)(=O)/N=C2\C=C(Nc3ccc(C(=O)O)cc3)C(=O)c3ccccc32)cc1	-4.0	-7.23*	i	99.0	-21.5	93.0
CCn1c(=O)n(CC)c2cc(N3CCCC3)c(NC(=O)c3cc(Br)ccc3OC)cc21	0.0	i	i	101.0	-17.4	99.0
O=C(Nc1ccc(C2=NCCN2)cc1)c1ccc(C(=O)Nc2ccc(C3=NCCN3)cc2)c(Cl)c1	31.0*	i	i	72.0*[inhibitor]	-22.0	149.0*
CC(=O)c1ccc(N2CCN(C(=O)CCCn3c(=S)[nH]c4cc5c(cc4c3=O)OCO5)CC2)cc1	1.0	i	i	100.0	298.0*	104.0
CCN1C(=O)/C(=C/C2=Cc3ccccc3OC2C)SC1=S (centres undefined)	0.0	i	i	98.0	-15.6	84.0
O=C(NC1CC1)C1CCN(C2CCN(C(=O)Cc3ccc4c(c3)OCO4)CC2)CC1	-14.0	-10.3*	i	105.0	-5.4	93.0
CC(C)(C)c1ccccc1NC(=O)c1c(O)c2cccc3c2n(c1=O)CC3	-2.0	i	i	102.0	-0.2	97.0
CCCSc1nc(N)c2c3c(sc2n1)CN(C)CC3	x	i	7.23*	x	-1.1	x
CCOc1ccc(NC(=O)CSc2nnc(C3CC3)n2C)cc1	-1.0	i	i	93.0	3.4	97.0
C=CCc1cc(/C=C/c2nc(O)c([N+](=O)[O-])c(=O)[nH]2)cc(OC)c1O	-2.0	i	i	104.0	523.3*	101.0
CC(C(Sc1ccccc1N)c1ccccc1)[N+](=O)[O-] (centres undefined)	-10.0	i	i	85.0	746.6*	87.0
c1ccc(Cn2c(CNc3nc4ccccc4n3CCN3CCCCC3)nc3ccccc32)cc1	9.0	i	i	108.0	226.6	110.0
COc1cc([N+](=O)[O-])cc2cc(C(=O)NC(C)(C)C)c(=O)oc12	9.0	i	i	106.0	2.4	108.0
O=S(=O)(c1ccccc1)N1CCN(C(=S)Nc2ccccc2)CC1	4.0	i	i	103.0	6.0	109.0
O=S(=O)(NCc1ccccn1)c1cc(C(F)(F)F)ccc1Cl	0.0	i	i	103.0	-13.1	100.0
Cc1cccc(C)c1OCC(=O)NNC(=S)NC(=O)C1CC1	6.0	i	i	103.0	137.6	109.0
CN1CCN(C(=O)c2ccccc2NC(=O)CCN2C(=O)c3ccccc3C2=O)CC1	1.0	i	i	100.0	336.2*	104.0
CN(C)CCSc1nc(N)c2c3c(sc2n1)CN(C)CC3	-7.0	-8.01*	i	77.0	-11.8	98.0
COC(=O)Nc1ccc(S(=O)(=O)Nc2ncccn2)cc1	-5.0	i	i	105.0	270.7	99.0
COc1ccc(-c2csc(NC3CCCCC3)n2)c(OC)c1	2.0	i	i	98.0	55.5	-4.0*[inhibitor]

Screening results: PubChem, several laboratories
